The campaign covered roughly 340,000 compounds. About 1,000 (0.29%) were called active. A selection follows. Potency and affinity values are given separately. Values without a mark were called inactive. Rule as the data show it: inconclusive = inhibition above about 27% without an active follow-up result; inactive = below that.
Experiment: H1N1 influenza NS1A inhibitors, functional cell based assay (AID 504329)
Settings: percent inhibition, at 12.5 µM, hits give high values

SMILES	inhibition [%]
O=C(Nc1nc2c(F)cccc2s1)C1CC1	-11.6
O=C(CN1CCCCC1)Nc1ccc(F)c(Cl)c1	6.14
CC(=O)N1N=C(c2ccc(C)cc2)CC1c1ccc2c(c1)OCO2 (configuration not stated)	-19.2
Cc1n[nH]c(C)c1CCN(C)Cc1cn(C)nc1-c1ccccc1F	-2.31
CCOC(=O)C(CC)n1cnc2c(nnn2-c2ccccc2)c1=O (configuration not stated)	4.43
CC(C)C[C@@H](CNCC(=O)[C@H](Cc1ccccc1)NC(=O)c1[nH]cnc1C(=O)N[C@@H](C)CN)NC(=O)c1nc[nH]c1C(=O)N[C@@H](C)C(=O)O	-9.76
O=C(NCc1cccs1)Nc1cc(Cl)ccc1Cl	-3.84
CC(NC(=O)c1ccco1)C(=O)Nc1nccs1 (configuration not stated)	-3.4
Cc1csc(NC(=O)C2CC(=O)N(c3ccc4c(c3)OCCO4)C2)n1 (configuration not stated)	-10.8
C[C@H](NC(=O)c1ccco1)C(=O)Nc1nc(-c2ccccn2)cs1	21.6
O=C(Nc1nc(-c2ccccc2)cs1)C1COc2ccccc2O1 (configuration not stated)	3.59
Cc1csc(NC(=O)C2COc3ccccc3O2)n1 (configuration not stated)	3.59
Cc1ccnc2nc(C(=O)Nc3nc4ccccc4s3)nn12	-12.1
COc1ccc(-c2csc(NC(=O)C3CC(=O)N(c4ccc5c(c4)OCCO5)C3)n2)cc1 (configuration not stated)	-0.66
Cc1csc(NC(=O)c2nc3nccc(C)n3n2)n1	11.3
Cc1ccc(NCC(=O)N/N=C/c2ccncc2)cc1	-3.31
COc1ccc(Cc2noc(CN(C)CC(O)c3ccccc3)n2)cc1OC (configuration not stated)	-6.23
CC(C)Cc1nnc(NC(=O)c2ccncc2)s1	7
C[C@H](CO)N1C[C@H](C)[C@@H](CN(C)S(=O)(=O)c2cccs2)Oc2ccc(NC(=O)Cc3ccccc3)cc2C1=O	-1.59
O=C(CN1C(=O)NC2(CCOc3ccccc32)C1=O)Nc1cccc(Cl)c1 (configuration not stated)	3.28
CC(=O)CC(=O)Nc1ccn(-c2ccccc2)n1	10.6

SMILES	inhibition [%]
O=C(CNC(=O)c1ccco1)NCC(=O)OCC(=O)c1ccc(Cl)c([N+](=O)[O-])c1	6.1
O=C1OC(c2ccc(F)cc2)=N/C1=C\C=C/c1ccccc1	-22.8
CC(C)(C)NC(=S)NC(=O)C12CCC3CC(CC(C3)C1)C2	0.27
CCOc1ncccc1C(=O)Nc1ccccc1N1CCOCC1	-4.05
Cc1csc(NC(=O)c2cccn2C)n1	-0.43
Cc1ccc(C(=O)Nc2nc(-c3ccccn3)cs2)s1	18.4
CC(Oc1ccccc1)C(=O)Nc1nc(-c2ccccn2)cs1 (configuration not stated)	16.9
Cc1cccc(C(=O)NC(C(=O)Nc2nc(-c3ccccn3)cs2)C(C)C)c1 (configuration not stated)	15.6
COc1ccc(NC(=O)CSCc2cc(=O)n3nc(C4CC4)sc3n2)cc1	2.59
CCCCOc1c(Cl)cc(CNC(C)(C)CO)cc1OCC	-2.92
Cc1ccc(-c2nn(C)c(=O)c3ccccc23)cc1S(=O)(=O)NCCN1CCOCC1	-10.6
O=C1C2CCCN2C(c2ccc(F)c(F)c2)N1c1cccc(Cl)c1 (configuration not stated)	-6.3
Cc1cc(OCc2cn3cccnc3n2)ccc1Cl	6.77
CCOc1ccc2[nH]c(=O)c(CN(Cc3ccccc3OC)C(=O)c3ccccc3)cc2c1	21.1
CCOc1ccc(S(=O)(=O)N2CCC(C(=O)OCc3cccc(OC)c3OC)CC2)cc1	-13.5
COc1ccc(C)cc1N=Nc1ccc(O)c2ncccc12	6.77
CCS(=O)(=O)c1ccc(OC)c(N=Nc2ccc(O)c3ncccc23)c1	9.35
COc1cccc(N=Nc2ccc(O)c3ncccc23)c1	-0.21
Cc1ccc(C)c(N=Nc2ccc(O)c3ncccc23)c1	5.69
Cc1cccc(N=Nc2ccc(O)c3ncccc23)c1	0.95
COc1ccc(N=Nc2ccc(O)c3ncccc23)cc1	2.93

SMILES	inhibition [%]
O=C(NCc1ccco1)c1nn(-c2ccccc2)c(=O)c2ccccc12	0.06
O=C(COC(=O)CSc1ccc2ccccc2c1)NCc1ccc2c(c1)OCO2	2.14
CC(C)(C)CC(C)(C)NCC(O)COc1ccc2c(c1)CCC2 (configuration not stated)	5.01
Cc1ccc(S(=O)(=O)NC2CCCCC2)c(C)c1NS(C)(=O)=O	3.57
Cc1ccc(-c2nn(-c3ccccc3Cl)cc2C(=O)NCC2CCCO2)cc1 (configuration not stated)	-0.44
COCCN(CC(=O)Nc1cccc(C)c1C)C(=O)Cc1cccs1	-7.25
Cc1cc(S(=O)(=O)N(Cc2ccccc2F)C2CC2)ccc1-n1cnnn1	6.46
O=C(Nc1ccccc1)OCN1C(=O)c2ccccc2C1=O	2.63
CC(C)(C)C(=O)O/N=C1/C(=O)N(c2ccccc2)c2ccccc21	-9.74
CCN(CC)c1ccc(/C=C(\C#N)C(N)=O)cc1	2.41
CCc1ccc(/C=C(/C#N)C(N)=S)cc1	-1.52
CCN(CC)S(=O)(=O)c1ccc2oc(Nc3ccccc3)nc2c1	10.4
[O-]c1c[n+](-c2ccc(-[n+]3cc([O-])on3)cc2)no1	3.68
Cc1c(C)c2cccnc2c2ncccc12	3.77
Cc1ccc2c(C)ccc(O)c2n1	-11
Cc1cccc2cccnc12	-13.9
Cc1ccnc2c1ccc1ccccc12	-14.1
Cc1n[nH]c(=O)c2c(NC(=O)CSc3nc4ccccc4c(=O)n3-c3ccc(OC(F)F)cc3)oc(C)c12	-4.1
CC(=O)N(C)C1=Nc2ccc(Cl)cc2C(c2ccccc2)=[N+]([O-])C1	-5.29
CCN(Cc1ccccc1)C(=O)COC(=O)CNS(=O)(=O)c1ccc(C)cc1	-5.52

From PubChem BioAssay AID504329 (Southern Research Specialized Biocontainment Screening …, 2011)
